Screen size: about 310,000 compounds; about 14,000 (4.5%) showed an effect of 50% or more. The effect is printed as a negative number. What follows is part of a selection rich in strong results, with near analogues and random picks from the rest.
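Further: peak tail current of the secondary pulse compared with the same well before compound.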

Sequence of human ether-à-go-go-related gene (hERG) potassium channel (Q12809 whole entry, looked up): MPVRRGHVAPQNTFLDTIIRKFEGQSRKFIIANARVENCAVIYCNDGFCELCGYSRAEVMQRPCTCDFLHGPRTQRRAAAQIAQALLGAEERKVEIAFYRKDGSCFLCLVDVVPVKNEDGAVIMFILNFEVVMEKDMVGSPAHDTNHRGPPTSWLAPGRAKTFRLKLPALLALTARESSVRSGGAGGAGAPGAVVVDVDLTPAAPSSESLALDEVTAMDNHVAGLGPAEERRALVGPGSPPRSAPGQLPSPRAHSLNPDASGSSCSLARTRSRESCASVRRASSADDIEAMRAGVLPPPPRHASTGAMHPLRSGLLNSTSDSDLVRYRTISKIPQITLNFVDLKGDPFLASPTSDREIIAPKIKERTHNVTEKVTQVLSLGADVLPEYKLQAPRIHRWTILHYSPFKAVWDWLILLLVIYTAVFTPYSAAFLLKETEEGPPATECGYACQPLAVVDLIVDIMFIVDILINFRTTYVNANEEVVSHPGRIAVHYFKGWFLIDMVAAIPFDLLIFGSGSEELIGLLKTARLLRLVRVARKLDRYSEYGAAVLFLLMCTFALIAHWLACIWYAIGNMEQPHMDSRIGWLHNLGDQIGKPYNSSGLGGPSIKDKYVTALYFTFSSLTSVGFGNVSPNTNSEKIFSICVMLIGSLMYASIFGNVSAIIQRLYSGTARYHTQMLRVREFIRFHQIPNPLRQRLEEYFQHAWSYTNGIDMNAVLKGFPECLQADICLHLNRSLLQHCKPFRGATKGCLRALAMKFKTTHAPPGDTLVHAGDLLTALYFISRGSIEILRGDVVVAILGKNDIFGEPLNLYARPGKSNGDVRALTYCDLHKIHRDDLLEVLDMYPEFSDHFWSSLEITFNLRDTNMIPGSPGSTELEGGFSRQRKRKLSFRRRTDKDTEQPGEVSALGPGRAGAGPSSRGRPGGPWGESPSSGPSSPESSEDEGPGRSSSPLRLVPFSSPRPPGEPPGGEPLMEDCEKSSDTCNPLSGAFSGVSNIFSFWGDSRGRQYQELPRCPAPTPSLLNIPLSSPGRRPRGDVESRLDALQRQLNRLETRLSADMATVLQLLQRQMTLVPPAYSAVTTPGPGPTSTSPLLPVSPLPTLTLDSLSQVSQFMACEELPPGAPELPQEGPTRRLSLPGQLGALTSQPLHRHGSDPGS

This test concerns the target human ether-à-go-go-related gene (hERG) potassium channel (human, UniProt Q12809). Briefly: primary screen, population patch clamp on CHO cells stably expressing hERG; higher = less effect of the substance.
Regarding `O=C(/C=C/c1cccc(F)c1)N1CCN(c2ncccn2)CC1`, the “hERG current change (%, negative = inhibition) at 10uM” value is 7.29%.

For the compound `COc1cccc(CC2(CO)CCN(Cc3ccc(NC(C)=O)cc3)CC2)c1`, the “hERG current change (%, negative = inhibition) at 10uM” value was -50.7%. The value for `Clc1ccc(-n2nnnc2-c2cnc3ccccc3c2-c2ccccc2)cc1` was 1.26%; that for `CCN(CC(=O)NCc1ccc(F)cc1)Cc1nc2cc(Cl)ccc2c(=O)[nH]1` was -72.6%; that for `CC[C@H]1CC2CN3CCc4c([nH]c5ccccc45)C(C(=O)OC)(C2)C13.Cl` (stereo partly shown) was -2.97%. The value for `Cc1ccc(NC(=O)C2CCCN2C(=O)OCc2ccccc2)c(C)c1` (stereo not shown) was 12.7%; that for `O=C(NCc1ccco1)c1cc(-c2cccnc2)nc2ccccc12` was -52.6%; that for `Cc1nn(C)cc1/C=N/NC(=O)c1sc2ccccc2c1Cl` was -6.47%.

As to `Cc1ccccc1NC(=O)CSc1nnc2ccc(-c3cccnc3)nn12`, the “hERG current change (%, negative = inhibition) at 10uM” value was found to be -33%. With `Cc1ccccc1N1CCN(C2CCCN(C(=O)c3ccccn3)C2)CC1` (stereo not shown) the figure was -9.78%; with `O=C(Cc1cccc2ccccc12)Nc1ccc2c(c1)C(=O)NC2=O`, 9.52%. With `O=C(C1CCN(c2ncnc3c2nc2n3CCCCC2)CC1)N1CCN(c2ccccc2F)CC1` the figure was -33.1%.

Regarding `CC(C)(C)c1ccc(/C=C/C(=O)NC2=NCCS2)cc1`, the “hERG current change (%, negative = inhibition) at 10uM” value turned out to be 10.5%. Take `COc1ccc(CN(C)C(=O)c2ccc3c(=O)n4c(nc3c2)CCC4)cc1`: the “hERG current change (%, negative = inhibition) at 10uM” value is reported as 13.7%. The value for `Cc1nc2c(c(C)nn2-c2ccccc2)c(C)c1CCC(=O)Nc1ccc(CN2CCCC2)cc1` was -61%; that for `Cc1c(CN2CCC(CO)(Cc3ccccc3)CC2)c2ccccc2n1C` was -37.8%.

`COc1ccc(NC(=O)c2ccc(CN3CCN(c4ccccc4)CC3)cc2)cc1`: the “hERG current change (%, negative = inhibition) at 10uM” value is listed as -9.47%. Regarding `CCOc1ccc(C(=O)C(C)OC(=O)CN2C(=O)NC(C)(C)C2=O)cc1` (stereo not shown), the “hERG current change (%, negative = inhibition) at 10uM” value turned out to be -7.23%.

As to `CC(Oc1ccccc1)C(=O)Nc1c2c(nn1-c1ccccc1)CS(=O)(=O)C2` (stereo not shown), the “hERG current change (%, negative = inhibition) at 10uM” value is given as 18.2%. The value for `O=C(c1ccccc1F)N1CCC(N2CCCCCC2)CC1` was -10.3%; that for `COc1ccc(C(=O)Nc2ccc(-c3ccc(C)o3)cc2)cc1S(=O)(=O)N1CCOCC1` was 14.6%.

As to `Cc1nc2cc(-c3ccccc3)nn2c(C)c1CCC(=O)NC(C)c1ccc2c(c1)OCCO2` (stereo not shown), the “hERG current change (%, negative = inhibition) at 10uM” value was -50.8%. With `CCN(CC)S(=O)(=O)c1ccc(O)c(C(=O)OCC(=O)N(C)Cc2ccccc2)c1` the figure was -55.4%. The value for `CCOC(=O)c1c(C)[nH]c(C)c1S(=O)(=O)NCC(=O)Nc1ccccn1` was 17.9%; that for `CCOC(=O)C1(Cc2ccccc2)CCN(CC2CC=CCC2)CC1` (stereo not shown) was -54.9%; that for `COc1ccccc1N(CC(=O)N1CCN(c2ccccc2)CC1)S(=O)(=O)c1ccc(C)cc1` was 17.5%.

Consider `Cc1cc2nc3n(c2cc1C)CC1CC(C(=O)NCc2cccc(Br)c2)N(C)C31` (stereo not shown), for which the “hERG current change (%, negative = inhibition) at 10uM” value is reported as -72.5%. Take `CC(=O)OCN(C#N)c1nc(N(C)C)nc(N(C)C)n1`: the “hERG current change (%, negative = inhibition) at 10uM” value amounted to 5.8%. With `CC(C)N1CCC(N2CCN(C/C=C/c3ccccc3)CC2CCO)CC1` (stereo not shown) the figure was -7.17%; with `Cc1ccc(S(=O)(=O)N(Cc2cccnc2)Cc2cc3ccccc3[nH]c2=O)cc1`, -19.5%; with `CC1(C)CC(=O)C2=C(C1)N(CCN1CCOCC1)C1=C(C(=O)CC(C)(C)C1)C2c1ccc(Cl)cc1`, -34.1%. For the compound `CCOc1cc(N2CCOCC2)c(OCC)cc1NC(=O)CN1C(=O)N(C)C2(CCCCC2)C1=O`, the “hERG current change (%, negative = inhibition) at 10uM” value is given as -23.5%.

For `Cc1ccc(-c2nc(CS(=O)CC(=O)N3CCN(c4ncccn4)CC3)c(C)o2)cc1` (stereo not shown), the “hERG current change (%, negative = inhibition) at 10uM” value is -54.1%. With `NS(=O)(=O)c1ccc(NC(=O)CSc2nnc(C3CC3)n2C2CC2)cc1` the figure was 22%; with `Cn1c(-c2ccsc2)c(-c2cccs2)c2cc(-c3ccc4cc[nH]c4c3)ccc21`, 12.1%; with `CCOC(=O)c1ccc(NC(=O)Cn2cc3c(n2)CCC(C)C3)cc1` (stereo not shown), -4.16%.

As to `Cc1ccc(S(=O)(=O)N2CCN(C(=O)c3c(-c4ccccc4)noc3C)CC2)cc1`, the “hERG current change (%, negative = inhibition) at 10uM” value is recorded as -4.97%.

For the compound `CC(OC(=O)C1CC(=O)N(Cc2ccco2)C1)C(=O)Nc1ccccc1[N+](=O)[O-]` (stereo not shown), the “hERG current change (%, negative = inhibition) at 10uM” value is reported as -19.1%. The value for `COc1ccccc1N1CCN(C2CCCN(C(=O)CC(F)(F)F)C2)CC1` (stereo not shown) was 12.4%. The value for `COc1cccc2c1OCC(C(=O)OCc1cccnc1)=C2` was -17.4%.

With `Cc1cc2nc(-c3ccc(SCC(=O)Nc4ccc5c(c4)OCCO5)nc3)[nH]c2cc1C`, the “hERG current change (%, negative = inhibition) at 10uM” value was 2.26%. The value for `Cc1c(CC(=O)O)c(=O)oc2cc(OCc3nn[nH]n3)ccc12` was -0.585%; that for `Nc1nc(N2CCN(c3ccccc3)CC2)n[nH]1` was 4.2%.
